Inconclusive results are not listed. A number with no mark means an inactive call. Active and inactive are the calls of the source. Calls come from the whole dose curve; as a rule, active = well fitted curve in the direction sought with a large enough effect in the repeat runs; inconclusive = weak or mixed curves; inactive = no such curve, though single readings can be large; an effect the other way counts as inactive or inconclusive.

The values that follow come from PubChem BioAssay (Tox21).

Test [1] is described as follows: qHTS RealTime-Glo MT Cell Viability Assay in HEK293 cells - 16 hour (AID 1224872). Note: nearly all actives have a fitted effect of over 50% in size. Note: potency is the fitted concentration of half-maximal effect. In a few lines: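 Nonlytic real-time viability readout: viable cells convert prosubstrate to NanoLuc substrate, giving luminescence proportional to live cell number. HEK293, 600 cells/well, compound added after 5 h, continuous culture at 37 C.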
Test [2] in a line: qHTS RealTime-Glo MT Cell Viability Assay in HepG2 cells - 8 hour (AID 1224873). Note: nearly all actives have a fitted effect of over 55% in size. Note: potency is the fitted concentration of half-maximal effect. In a few lines: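 HepG2 cells mixed with RealTime-Glo MT reagents (NanoLuc plus cell-permeant prosubstrate) were seeded at 600 cells/well, incubated 5 h at 37 C/5% CO2, then pinned with compounds in DMSO; nonlytic luminescence tracked viability during 40 h treatment.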
A short description of test [3]: qHTS RealTime-Glo MT Cell Viability Assay in HEK293 cells - 40 hour (AID 1224874). Note: nearly all actives have a fitted effect of over 50% in size. Note: potency is the fitted concentration of half-maximal effect. To be noted: RealTime-Glo luminescence; max response: hits give low values. In a few lines:
(§1)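 qHTS format; HEK293 cells with NanoLuc/prosubstrate reagent, 37 C/5% CO2 for 5 h pre-dosing; compounds 23 nL in DMSO; luminescence at each time point reflects viable cells.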

Test [4] in a line: A CellTox Green Cytotoxicity Assay to monitor cytotoxicity in HEK293 cells - 24 hour (AID 1224875). Note: series mostly up to about 77 µM; nearly all actives have a fitted effect of over 45% in size. In a few lines:
(§2)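 Each value comes from one timepoint of a single continuous run in which HEK293 cells with CellTox Green were exposed to compound for up to 40 h at 37 C, dye fluorescence rising with cell death.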

Test [5] in a line: A CellTox Green Cytotoxicity Assay to monitor cytotoxicity in HepG2 cells - 16 hour (AID 1224876). Note: nearly all actives have a fitted effect of over 45% in size. Note: potency is the fitted concentration of half-maximal effect. In a few lines:
(§3)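 Continuous culture of HepG2 cells with a membrane-impermeant DNA dye; rising fluorescence marks dead cells. Compound exposure lasted up to 40 h at 37 C, with reads every 8 h from 0 h.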

A short description of test [6]: qHTS RealTime-Glo MT Cell Viability Assay in HepG2 cells - 32 hour (AID 1224877). Note: nearly all actives have a fitted effect of over 55% in size. Note: potency is the fitted concentration of half-maximal effect. A digest of the protocol:
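Luminescence read-out: viable HepG2 cells reduce a prosubstrate to a NanoLuc substrate, giving a signal proportional to live cell number. Reads taken at 0, 8, 16, 24, 32 and 40 h of compound exposure at 37 C.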

The nature of test [7]: A CellTox Green Cytotoxicity Assay to monitor cytotoxicity in HepG2 cells - 40 hour (AID 1224879). Note: nearly all actives have a fitted effect of over 40% in size. Note: potency is the fitted concentration of half-maximal effect. A digest of the protocol: as §3
The nature of test [8]: qHTS RealTime-Glo MT Cell Viability Assay in HEK293 cells - 0 hour (AID 1224880). Note: top concentration of the series differs between compounds; nearly all actives have a fitted effect of over 45% in size. A digest of the protocol: as §1
Test [9] can be described thus: A CellTox Green Cytotoxicity Assay to monitor cytotoxicity in HEK293 cells - 32 hour (AID 1224881). Note: nearly all actives have a fitted effect of over 40% in size. Note: potency is the fitted concentration of half-maximal effect. In a few lines: as §2
Test [10] in a line: A CellTox Green Cytotoxicity Assay to monitor cytotoxicity in HepG2 cells - 24 hour (AID 1224878). Note: nearly all actives have a fitted effect of over 45% in size. A digest of the protocol: as §3
% is set by controls: 0 for no effect and ±100 for the full control effect.

`CC(C)[N+](=O)[O-]`: the Potency result in [1], in test [2], in [4], in test [5], in test [6] and in test [7] was “inactive” throughout. Moreover, the Potency result in [9] was “inactive”. The max response in test [3] was 0.0306%. Moreover, in test [8], the outcome was inactive.

In the case of `O=C(O)c1ccc2[nH]cc(CCCCN3CC=C(c4ccccc4)CC3)c2c1`, the Potency entry in test [1], in test [2], in test [4], in test [5], in [6] and in test [10] was “inactive” in each case. The Potency entry in [7] and in test [9] was “inactive” throughout. Moreover, the max response in [3] is -1.51%. The result in [8] was inactive.

`O=C1CN=C(c2ccccc2)c2cc([N+](=O)[O-])ccc2N1`: the Potency entry in [1], in test [2], in test [4], in test [5], in test [6] and in test [10] was “inactive” throughout. Also, the Potency result in test [7] and in test [9] was “inactive” in each case. The max response in [3] is -17.7%. In test [8], the molecule was called inactive.

With `O=c1oc2ccccc2c(O)c1C1CCCc2ccccc21` (stereo unspecified), the Potency result in [1], in test [2], in test [4], in test [5], in test [6] and in test [7] was “inactive” in each case. The Potency result in test [9] was “inactive”. For the same molecule, in [3], the max response was 14.6%. Moreover, the molecule was classed as inactive in [8].

Take `N#CC(Cl)(Cl)Cl`: the Potency result in test [1], in test [2], in test [4], in [5], in test [6] and in [7] was “inactive” each time. Also, the Potency result in [9] is “inactive”. For the same molecule, the max response in test [3] is 3.49%. Besides, the molecule was classed as inactive in test [8].

In the case of `C[C@H]1CCC[C@H](O)CCCCCc2cc(O)cc(O)c2C(=O)O1`, the figures for the Potency in [1] and in test [3] were 34.9 µM (active) and 24.7 µM (active), respectively. Besides, the Potency entry in test [2], in [4], in [5], in test [6], in test [10] and in test [9] was “inactive” each time. Besides, the result in test [8] was inactive.

For the molecule `CCCCN(CCCCO)N=O`, the Potency entry in [1], in test [2], in [4], in test [5], in test [6] and in test [7] was “inactive” throughout. In addition, the Potency result in test [9] is “inactive”. For the same molecule, the max response in test [3] was 3.79%. Moreover, the molecule was classed as inactive in test [8].

Consider `CCN(CC)CCOC(=O)C(C)(c1ccccc1)c1ccccc1`, for which the Potency result in test [1], in test [2], in test [4], in test [5], in [6] and in [7] was “inactive” each time. In addition, the Potency result in [9] is “inactive”. For the same molecule, in test [8], the outcome was inactive.

Consider `OCCBr`, for which the Potency result in test [1], in [4], in test [5], in [6], in test [10] and in test [7] was “inactive” in each case. Further, the Potency result in [9] was “inactive”. The max response in [3] was 13.1%. For the same molecule, in [8], the molecule was called inactive.

With `CCNc1nc(NC(C)C)nc(OC)n1`, the Potency entry in test [1], in test [4], in test [5], in test [6], in test [10] and in test [7] was “inactive” in each case. Moreover, the Potency entry in test [9] was “inactive”. Moreover, in [3], the max response was -7.59%. Moreover, in test [8], the molecule was called inactive.

In the case of `N#CC(CCc1ccc(Cl)cc1)(Cn1cncn1)c1ccccc1` (stereo unspecified), the Potency in test [1] is 21.9 µM (active); in test [2], 38.9 µM (active); in test [3], 17.4 µM (active); in test [5], 21.9 µM (active); in [6], 43.6 µM (active); in test [7] it was 24.5 µM (active). For the same molecule, in test [9], the Potency is 54.9 µM (active). In test [8], the molecule was classed as inactive.

For `CC(C)(C)C(=O)C(Oc1ccc(Cl)cc1)n1cncn1` (stereo unspecified), the Potency entry in test [1], in test [2], in [4], in test [5], in [6] and in [10] was “inactive” throughout. Also, the Potency entry in test [7] and in test [9] was “inactive” throughout. Besides, the result in test [8] was inactive.

In the case of `C#CCN1C(=O)COc2cc(F)c(N3C(=O)C4=C(CCCC4)C3=O)cc21`, the Potency entry in [1], in test [4], in test [5], in test [6], in test [10] and in [7] was “inactive” throughout. Further, the Potency entry in test [9] is “inactive”. Moreover, the max response in [3] was 2.01%. Besides, the call in test [8] was inactive.

As for `C(CCOCC1CO1)COCC1CO1` (stereo unspecified), the Potency result in test [1], in test [2], in test [4], in test [5], in test [6] and in test [10] was “inactive” throughout. Moreover, the Potency entry in [7] and in [9] was “inactive” in each case. In addition, the molecule was classed as inactive in test [8].

On to `COc1cc(OC)nc(Sc2cccc(Cl)c2C(=O)O)n1`, for which the Potency result in test [1], in test [4], in test [5], in [6], in test [10] and in [7] was “inactive” in each case. The Potency result in test [9] was “inactive”. In [3], the max response was 16.2%. Moreover, the molecule was classed as inactive in test [8].

Regarding `O=[N+]([O-])c1cccc(O)c1`, the Potency entry in test [1], in [4], in [5], in [6], in test [10] and in test [7] was “inactive” in each case. Also, the Potency entry in test [9] was “inactive”. Further, the max response in test [3] was 4.13%. Moreover, the outcome in [8] was inactive.

As for `CC(C)CP(=S)(S)CC(C)C`, the Potency entry in test [1], in test [4], in test [5], in [6], in test [10] and in test [7] was “inactive” each time. The Potency result in [9] was “inactive”. Besides, in [3], the max response was 3.1%. Moreover, the molecule was called inactive in [8].

Turning to `COc1ccc(C(=O)N2CCCC2=O)cc1`, the Potency result in [1], in [2], in test [4], in test [6] and in [9] was “inactive” in each case. Moreover, in test [3], the max response was -7.3%. Also, the call in test [8] was inactive.

For `C[C@@H]1CN(C2CCC(C#N)(c3ccc(F)cc3)CC2)CC[C@]1(C(=O)O)c1ccccc1` (stereo partly specified), the Potency result in test [1], in test [4], in test [5], in [6], in test [10] and in [7] was “inactive” throughout. In test [9], the Potency entry was “inactive”. The max response in test [3] is 2.36%. Further, the molecule was classed as inactive in test [8].

On to `CCOc1nc(C(Cl)(Cl)Cl)ns1`, for which the Potency result in test [1], in test [4], in test [5], in test [6], in [10] and in [7] was “inactive” in each case. Also, in [9], the Potency result was “inactive”. Further, in test [3], the max response is 3%. In addition, the call in [8] was inactive.

For `O=NN1CCCCC1`, the Potency entry in [1], in test [4], in [5], in test [6], in test [10] and in [7] was “inactive” in each case. In addition, the Potency entry in [9] was “inactive”. In [3], the max response was 1.37%. The molecule was called inactive in [8].

As to `Cc1ccccc1CO[C@@H]1C[C@@]2(C(C)C)CC[C@]1(C)O2`, the Potency result in [1], in test [2], in [5], in test [6], in test [10] and in [7] was “inactive” throughout. Also, in [3], the max response is -15.4%. Also, the molecule was classed as inactive in test [8].

As for `CC(CC(C#N)(c1ccccc1)c1ccccc1)N(C)C` (stereo unspecified), the Potency entry in test [1], in test [2], in test [4], in [5], in test [6] and in test [10] was “inactive” throughout. The Potency result in test [9] is “inactive”. For the same molecule, in test [8], the outcome was inactive.

For `C1CCC(C2CCCCC2)CC1`, the Potency result in [1], in test [2], in test [4], in [5], in [6] and in test [10] was “inactive” each time. For the same molecule, the Potency result in test [7] and in [9] was “inactive” each time. Further, the molecule was classed as inactive in test [8].

With `CC1=NNC(=O)N(/N=C/c2cccnc2)C1`, the Potency entry in test [1], in [4], in [5], in test [6], in test [10] and in [7] was “inactive” each time. Moreover, in test [9], the Potency entry was “inactive”. The max response in [3] is 3.94%. For the same molecule, the molecule was called inactive in test [8].
